# Assay outcomes: PubChem BioAssay, several laboratories
# Shown are actives, neighbours in structure and some others; about 0.89% of the full set was active somewhere.
# MMP-13 inhibitor – human MMP13 inhibitors, primary screen, biochemical, FRET peptide cleavage; Collagenase 3 (Homo sapiens), P45452; MMP-13 fTHP FRET cleavage, Mca fluorescence; inhibition, % at 4 µM; actives 0.07% (n = 65,000); AID 570, 2006;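 active = inhibition above the mean of compound-free control plate wells plus 3 SD, cut at about 14% in these data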;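 also: 0% = DMSO wells and 100% = wells with reference MMP-13 inhibitor after basal subtraction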
# DUSP1 inh – MKP-1 phosphatase inhibitors, primary screen, biochemical, in vitro. Dual specificity protein phosphatase 1 (Homo sapiens), P28562. recombinant MKP-1, OMFP hydrolysis fluorescence. inhibition, %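 (compounds tested at a single concentration somewhere between 10 and 100 µM)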. actives 0.15% (n = 65,000). AID 374, 2006;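 active = inhibition above about 50%, limit read from the data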;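 also: 0% = DMSO max control wells and 100% = wells with enzyme stopped by NaOH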
# Target sequence (P28562 whole entry, looked up): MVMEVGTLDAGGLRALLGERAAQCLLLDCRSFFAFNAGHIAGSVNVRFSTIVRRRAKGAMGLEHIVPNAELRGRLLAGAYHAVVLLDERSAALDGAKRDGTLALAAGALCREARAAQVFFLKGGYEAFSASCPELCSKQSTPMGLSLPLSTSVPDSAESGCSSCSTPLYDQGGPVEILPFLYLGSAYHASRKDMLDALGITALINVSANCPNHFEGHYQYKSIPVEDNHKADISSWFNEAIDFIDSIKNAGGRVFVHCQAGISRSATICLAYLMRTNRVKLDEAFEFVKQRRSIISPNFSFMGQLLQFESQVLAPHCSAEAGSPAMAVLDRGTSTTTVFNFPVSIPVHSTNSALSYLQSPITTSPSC
# WNV NS2B-NS3 inh – inhibitors of WNV NS2B-NS3 protease, primary screen, biochemical, fluorogenic substrate. Genome polyprotein (West Nile virus), P06935. fluorogenic substrate Ex360/Em465; active compounds read low. z-score (concentration not given with the values). actives 0.18% (n = 65,000). AID 577, 2007; in the data active = z-score below about -3
# Target sequence (P06935 1371-1501 limits assumed): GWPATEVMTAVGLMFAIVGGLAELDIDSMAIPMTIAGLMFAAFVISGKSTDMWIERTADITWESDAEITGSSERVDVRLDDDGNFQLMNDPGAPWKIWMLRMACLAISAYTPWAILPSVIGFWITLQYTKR
# Target sequence (P06935 1502-1679 limits assumed): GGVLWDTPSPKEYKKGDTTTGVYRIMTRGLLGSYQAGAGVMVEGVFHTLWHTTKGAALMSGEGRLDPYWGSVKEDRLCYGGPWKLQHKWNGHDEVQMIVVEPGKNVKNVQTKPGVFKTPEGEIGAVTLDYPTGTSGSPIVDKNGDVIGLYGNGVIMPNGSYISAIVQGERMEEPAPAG
# Cdc25B block – inhibitors of Cdc25B phosphatase catalytic domain, primary screen, biochemical, OMFP fluorescence. recombinant Cdc25B, OMFP fluorescence Ex485/Em525. inhibition, %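 (compounds tested at 10 µM final in the well)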. actives 0.1% (n = 65,000). AID 368, 2006; in the data active = inhibition above about 50%
# mHtt clearance – clearance of mutant huntingtin inclusions, primary screen, imaging, HeLa Exon1htt(103Q)mCFP, confocal imaging | aggregate imaging; zero = plate's median compound well | inhibition, % at 1.5 µM | actives 0.42% (n = 47,000);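 active = inhibition of aggregate fluorescence above about 70%, also judged a hit by eye on the cell image, limit read from the data, passing the limit was not always enough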;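 also: cells exposed to compound for three days before fixation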
# Hsp90 block – tumor Hsp90 inhibitors, primary screen, cell lysate, fluorescence polarization, NCI-N417 lysate; Heat shock protein HSP 90-alpha (Homo sapiens), P07900; actives 0.35% (n = 64,000); Cy3B-geldanamycin FP displacement; inhibition, % at 30 µM;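 active = inhibition above 50%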;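 also: 0% = tracer plus lysate wells and 100% = tracer alone without lysate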
# An asterisk follows results filed as active; . = no result given.
SMILES,MMP-13 inhibitor,DUSP1 inh,WNV NS2B-NS3 inh,Cdc25B block,mHtt clearance,Hsp90 block
Brc1cccc(-c2cnc3n2CCCCC3)c1,-1.6,-6.1,-4.2*,2.4,.,0.4
COc1cccc(C2CC(c3cccc(C)c3)n3ncnc3N2)c1 (stereo not given),-4.0,3.3,0.64,-38.6,.,-2.2
COc1cc(N)c2nccc(Cl)c2c1,.,.,.,.,.,12.9
CCN(CC(=O)Nc1ccccc1OC)C(=O)C1CC2C=CC1C2 (stereo not given),-2.8,6.7,-7.51*,-3.3,.,-3.5
COc1ccc(C2=NO[C@@H]3C(=O)N(c4c(C)cccc4C)C(=O)[C@H]23)cc1OC,5.6,-5.2,-0.21,5.2,-2.6,74.4*
COCCN1Cc2cccc(C(=O)Nc3ccc4c(c3)OCCO4)c2C1=O,16.6*,2.4,0.39,-8.8,51.0,-0.1
COc1ccc(OC)c(NS(=O)(=O)c2cccs2)c1,6.4,-20.3,-5.98*,1.7,.,6.4
COc1ccc(CCNC(=O)c2cc(-c3ccccc3OC)on2)cc1OC,1.6,2.4,0.04,-3.6,-9.0,1.1
CCC(=O)Nc1cc(C)c(NC(=O)C23CC4CC(CC(C4)C2)C3)cn1,-7.1,-4.6,-0.68,-10.0,-32.4,-2.3
COc1ccc(NC(=O)Cc2nc3ccccc3[nH]2)cc1,-14.2,8.5,-0.55,-14.5,-0.7,-1.9
COC1=CC(=O)OC12CCCCC2,-0.5,4.8,0.24,-5.7,70.3*,-0.4
OCCNC1=NCCN1,-3.8,-3.3,-3.18*,-0.4,-38.0,-5.4
Cc1nn(-c2ccccc2)c2sc(C(=O)O)cc12,2.1,15.8,-0.5,102.0*,.,-3.9
Cc1c(NC(=O)c2c(F)c(F)c(F)c(F)c2F)c(=O)n(-c2ccccc2)n1C,5.7,4.5,-0.46,-6.1,.,-4.9
O=C(O)CSC1=NCCN1,0.8,2.7,-0.35,-5.8,.,-1.2
CCOC(=O)c1sc2nccc(N(C)C)c2c1N=CNOCc1ccccc1,.,.,.,.,20.2,.
COC(=O)c1ccccc1NC(=O)c1cnn2c(C(F)F)cc(C3CC3)nc12,-1.8,-7.2,-0.49,-15.9,75.7*,-1.2
Cc1ccccc1NC(=O)c1ocnc1C,7.2,3.9,1.93,-4.8,.,-1.6
N#C/C(=C\c1ccc(O)c(O)c1)C(=O)NCCCc1ccccc1,5.9,5.4,-0.34,-9.2,.,68.5*
CC1CCCCC1NC(=O)CCn1c(=O)oc2ccccc21 (stereo not given),-1.6,77.1*,0.27,-1.3,.,-0.5
COc1ccc(C2CC(c3cccc(C)c3)n3ncnc3N2)cc1 (stereo not given),2.5,-10.5,-4.09*,-16.2,-37.9,1.0
CCOC(=O)c1cnc2c(cnn2CC)c1NN=C(C)C,.,.,.,.,.,-0.5
CCC(=O)N1CCc2cc(Br)cc(S(=O)(=O)CC(=O)OC)c21,3.2,-0.2,-4.83*,-11.9,-33.4,-1.2
COc1ccccc1NC(=O)Nc1nc(-c2cccnc2)nc2ccccc12,.,.,.,.,.,0.4
Cc1nnc(NCc2ccco2)c2ccccc12,4.2,-1.3,-0.59,1.8,34.5,-2.8
SMILES,MMP-13 inhibitor,DUSP1 inh,WNV NS2B-NS3 inh,Cdc25B block,mHtt clearance,Hsp90 block
O=C(O)c1ccccc1C1=Nc2ccc(O)cc2Oc2cc(O)ccc21,2.8,17.7,0.08,-7.8,18.8,60.8*
Cc1cccc(N2C(=O)CC(N3CCN(c4cccc(C(F)(F)F)c4)CC3)C2=O)c1 (stereo not given),3.2,4.2,-0.11,-13.7,-17.0,-2.6
Cc1c(Br)c([N+](=O)[O-])nn1CC(=O)NCc1cccnc1,.,.,.,.,3.5,.
COc1ccccc1NC(=O)CCC(=O)O,0.3,-1.6,-0.02,-11.2,.,-0.7
CCC(=O)N1CCc2cc(Br)cc(S(=O)(=O)NCCN3CCOCC3)c21,3.4,0.1,-0.97,-13.2,.,.
Cc1ccccc1S(=O)(=O)Cc1ccc(C(=O)NCCCOC(C)C)o1,-4.5,17.9,-5.59*,-0.9,.,-3.6
O=C(NCCc1ccccc1)c1cnn2c(C(F)F)cc(C3CC3)nc12,-4.9,-0.5,0.04,-6.7,.,-1.7
COc1ccccc1-n1c(C)nnc1SCC(=O)Nc1cc(C)cc(C)c1,-2.6,9.5,-9.13*,3.2,47.6,4.7
Cc1cn([C@H]2C[C@@H](N=[N+]=[N-])[C@@H](CO)O2)c(=O)[nH]c1=O,.,.,.,.,.,-3.0
COc1ccc(CSc2nc(C)cc(=O)[nH]2)cc1,24.9*,1.3,-1.62,-7.7,-164.2,-1.9
COc1ccc(C(=O)CSc2nc(C)cc(=O)[nH]2)cc1,-9.7,4.2,0.08,-3.7,.,-1.1
Nc1nc2c(nc(Br)n2C2OC3COP(=O)(O)O[C@@H]3C2O)c(=O)[nH]1 (stereo not given in full),.,.,.,.,.,-1.3
COc1ccc(N2CSC3=C(C#N)C(c4cc(OC)c(OC)cc4OC)CC(=O)N3C2)c(OC)c1 (stereo not given),4.3,11.5,0.28,0.5,.,-2.5
CCOc1ccc2ccccc2c1CNCCN1CCOCC1,3.0,-14.6,0.28,-5.7,70.0*,-2.9
O=C(Nc1cccc2cccnc12)c1sc2cc(Cl)ccc2c1Cl,.,.,.,.,.,-1.6
CS(=O)(=O)N(CC(=O)N1CCCC1)c1ccc(OCc2ccccc2)cc1,0.6,8.4,0.91,1.4,78.0*,0.0
CNC(=O)OCc1cnc2ccc(OC)cc2c1COC(=O)NC,.,.,.,.,.,-2.3
Nn1c(=O)c2ccccc2n2c(SCc3ccccc3)nnc12,0.5,-0.8,0.25,-8.4,80.4*,-4.4
CC(N)=NCCC[C@H](N)C(=O)O,.,.,.,.,.,-0.7
COc1cc(NS(=O)(=O)c2ccc([N+](=O)[O-])cc2[N+](=O)[O-])c2ncccc2c1,.,.,.,.,.,26.0
CNC(=O)CN(c1cccc(Br)c1)S(C)(=O)=O,2.1,2.8,-1.13,-12.2,39.9,-0.5
COCCn1c(SCC(=O)Nc2nnc(C)s2)nnc1-c1ccncc1,0.1,-13.0,0.66,-8.3,.,0.2
Cc1cccc(NC(=O)Cn2nnc(-c3cccs3)n2)c1C,5.3,-10.7,0.67,-14.3,-14.9,53.8*
Cc1ccc(Cl)cc1NC(=O)c1ocnc1C,-2.1,20.3,-3.37*,-1.7,29.9,-9.1
COC(=O)C1=C(C)N(c2cccc3ccccc23)C(=O)C1,-6.7,30.0,-0.75,3.0,35.7,50.7*
COc1cc(NCCCC(C)N)c2ncccc2c1 (stereo not given),3.4,-7.5,0.09,10.2,21.9,96.7*
COc1ccc(OCc2nn3c(-c4cccc(OC)c4)nnc3s2)cc1,15.7*,5.3,1.5,-2.1,.,-0.8
C=CCOC(=O)C1=C(C)Nc2nc3ccccc3n2C1c1ccncc1 (stereo not given),-0.1,31.2,-3.09*,-3.2,9.4,1.2
